Screens (PubChem)
In the library only some 4.1% were active in any assay of this set; here they are far more common.
PolyA inhibitor: inhibitors of polyadenylation in S. cerevisiae. S. cerevisiae SKY197-pL101 polyadenylation reporter, beta-gal luminescence; efflux-impaired pdr1/pdr3 knockout yeast; score 100 = 6 SD above DMSO. activity score, % at 12 µM. 300,000 compounds, 0.02% hits. AID 1875;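 active = lowest replicate activity score at least 50, where 100 means six control SD above control mean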;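 note: yeast exposed to compound for 9 h at 30 °C; higher score means more reporter readthrough which indicates perturbed polyadenylation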
DAX1 inh-1: inhibits human nuclear receptor DAX1 | HEK293 Gal4-DAX1 luciferase reporter, luminescence | P51843 | inhibition, % at 6.75 µM | 340,000 compounds, 0.99% hits;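 active = inhibition above the mean over all tested compounds plus 3 SD, cut at about 4.2% in these data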;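 note: 0% = DAX1-transfected cells with DMSO and 100% = empty-vector control cells with DMSO; inhibition shows as a rise in luminescence from relieved DAX1 repression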
hcDAF12 agonist: H. contortus DAF-12 activation, primary screen; AID 652067; activation, % at 6.8 µM; HEK293 hcDAF-12 lit1-tk-luc reporter, luminescence; 0% DMSO, 100% Δ7-dafachronic acid; 370,000 compounds, 1.4% hits;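 active = activation above the mean of all tested compounds plus 3 SD, cut at about 5.5% in these data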;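 note: 100% = response to 3 µM Δ7-dafachronic acid high control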
DAX1 inh-2: DAX1 (NR0B1) inhibition, primary screen; HEK293T StAR-luciferase reporter, SF-1/DAX-1 repression relief; inhibition, % at 6.8 µM; 370,000 compounds, 1.1% hits; AID 652010;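 active = inhibition above the mean over all tested compounds plus 3 SD, cut at about 3.6% in these data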;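 note: 0% = DAX-1 cells with DMSO and 100% = cells lacking DAX-1 with DMSO; higher inhibition means more luminescence from relief of DAX-1 repression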
ssDAF-12 act: S. stercoralis DAF-12 activation, primary screen; HEK293 ssDAF-12/GRIP1 lit1-tk-luc reporter, luminescence; % of 3 µM dafachronic acid response; 370,000 compounds, 1% hits; AID 652126; activation, % at 6.8 µM;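 active = activation above the mean over all tested compounds plus 3 SD, cut at about 0.9% in these data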;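 note: 0% = DMSO-only wells and 100% = 3 µM delta7-dafachronic acid wells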
hgDAF12 agonist: activates the H. glycines DAF-12 receptor ligand-binding domain; HEK293 GAL4-hgDAF12 UAS-luciferase reporter, agonist luminescence; normalized to butyrate control; activation, % at 6.8 µM; 370,000 compounds, 1.8% hits; AID 687014;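 active = activation above a cutoff set at the mean of all screened compounds plus 3 SD, cut at about 10% in these data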;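 note: 0% = DMSO wells and 100% = sodium butyrate wells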
LXR ag: counter-screen for hcDAF-12 agonists: agonists of human LXR-beta | AID 743027 | HEK293 Gal4-LXR tk-luc reporter, luminescence, 24 h; normalized: DMSO 0%, positive control 100% | 3,400 tested, under 10 active | activation, % at 6.8 µM | shares compounds with hcDAF12 agonist;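 active = mean percent activation of the reporter above a cutoff set as the average over tested compounds plus their standard deviation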
Target sequence (P55055 whole entry, looked up, the tested form may be a part): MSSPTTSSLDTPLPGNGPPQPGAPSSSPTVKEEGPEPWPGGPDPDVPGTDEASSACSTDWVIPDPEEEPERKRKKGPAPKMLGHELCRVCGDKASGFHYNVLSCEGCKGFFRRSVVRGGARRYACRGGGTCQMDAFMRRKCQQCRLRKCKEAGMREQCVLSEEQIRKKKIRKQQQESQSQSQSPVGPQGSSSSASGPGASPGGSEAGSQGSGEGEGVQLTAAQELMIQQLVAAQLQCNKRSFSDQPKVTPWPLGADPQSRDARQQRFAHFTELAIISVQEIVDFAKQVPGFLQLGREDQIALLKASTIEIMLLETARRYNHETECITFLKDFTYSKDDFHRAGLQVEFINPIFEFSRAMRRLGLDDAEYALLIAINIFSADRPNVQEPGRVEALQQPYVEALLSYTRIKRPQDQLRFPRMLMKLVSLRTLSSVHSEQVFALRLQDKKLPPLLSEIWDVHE
hcDAF12 ag: hcDAF-12 agonism, confirmation assay. shares compounds with hcDAF12 agonist. HEK293 hcDAF-12 lit1-tk-luc reporter, luminescence; % of Δ7-dafachronic acid response. activation, % at 6.8 µM. 3,400 compounds, 61% hits;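 active = mean activation across triplicate tests above the threshold derived from the earlier primary screen, cut at about 5.5% in these data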;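 note: 0% = DMSO only wells and 100% = 3 µM Δ7-dafachronic acid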
hgDAF12 conf: hgDAF-12 agonism, confirmation assay. activation, % at 6.8 µM. HEK293 GAL4-hgDAF12 luciferase reporter, agonist mode; percent of butyrate response. shares compounds with hgDAF12 agonist. 3,300 compounds, 80% hits. AID 743050;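 active = mean activation over triplicate wells above the hit cutoff derived from the earlier primary screen, cut at about 11% in these data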;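 note: 0% = DMSO low control and 100% = 2 mM sodium butyrate high control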
LXRb DAF12 ctr: LXR-beta agonism as DAF-12 counter-screen; shares compounds with hgDAF12 agonist; HEK293 Gal4-LXR luciferase reporter, 24 h; activation, % at 6.8 µM; 3,300 tested, under 10 active;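 active = mean activation of the triplicate above a set limit carried over from the primary screen, none filed active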
Numbers without * were called inactive; / = no result given.

SMILES | PolyA inhibitor | DAX1 inh-1 | hcDAF12 agonist | DAX1 inh-2 | ssDAF-12 act | hgDAF12 agonist | LXR ag | hcDAF12 ag | others
O=Cc1c(C(=O)O)n(Cc2ccccc2F)c2ccccc12 | 6.1 | 1.1 | 7.9* | 0.1 | 0.1 | 0.4 | -0.2 | 4.7
Nc1ccc(-c2ccccc2)cc1 | / | 0.3 | 1.4 | 2.8 | 0.1 | 7.3 | / | /
CCn1c(O)c(C=Nc2cc(Cl)ccc2Cl)c(=O)n(CC)c1=O | 11.0 | 0.1 | 6.8* | -0.2 | 0.0 | 3.1 | -0.3 | 1.1
COc1ccc(C(C)=O)cc1CC(C(=O)c1ccc(Br)cc1)N(C)C (centres undefined) | 6.2 | -0.1 | 0.2 | -0.2 | -1.1 | 13.7* | / | / | hgDAF12 conf=-0.5;LXRb DAF12 ctr=0.0
Nc1c2c(nc3sc4c(c13)CCCC4)CCCCC2 | -17.1 | 3.0 | 3.2 | 2.4 | -0.4 | 14.3* | / | / | hgDAF12 conf=17.6*;LXRb DAF12 ctr=0.9
CCCCCCCCn1sccc1=O | / | -0.4 | 1.2 | -1.6 | -1.1 | -2.8 | / | /
OC(CN1CCCCC1)c1c[nH]c2ccccc12 (centres undefined) | -4.9 | 2.1 | 8.0* | -0.3 | -0.2 | -0.1 | -0.3 | 4.4
CCCCn1c(O)c(C(C)=NC(Cc2c[nH]c3ccccc23)C(=O)OC)c(=O)[nH]c1=O (centres undefined) | 6.5 | 2.2 | 0.8 | 0.2 | -1.1 | 3.1 | / | /
CCSc1nnc([C@@H](N)Cc2ccccc2)o1 | -13.9 | -0.4 | -0.2 | 0.5 | -0.5 | 0.6 | / | /
CCOC(=O)c1cc2ccccc2n1C1CCN(Cc2ccccc2)CC1 | / | / | -2.2 | 0.0 | -1.1 | 3.0 | / | /
CSc1ccc(C(=O)C2CCCN(Cc3cc4ccccc4[nH]3)C2)cc1 (centres undefined) | -26.6 | 0.2 | 6.7* | 0.2 | 0.6 | 0.2 | -0.1 | 5.6
Cc1c(P(=S)(c2ccccc2)c2ccccc2)c2ccccc2n1C | / | / | 0.4 | / | -1.0 | -0.2 | / | /
CCN(CC)CCCN=C(C)c1c(O)n(-c2ccc(C)cc2)c(=O)[nH]c1=O | 23.1 | 1.4 | -2.4 | -0.4 | -1.2 | -1.2 | / | /
COC(=O)C1=C(c2ccccc2)C[C@@H]2CC[C@H]1N2C(=O)N1CCOCC1 | 15.9 | 0.2 | -2.1 | -0.2 | -1.4 | -0.3 | / | /
N#Cc1c(Br)n(C2OC(CO)C(O)C2O)c2ncnc(N)c12 (centres undefined) | / | 7.6* | 1.5 | 0.4 | -0.7 | 17.9* | / | / | hgDAF12 conf=10.4;LXRb DAF12 ctr=0.6
c1ccc2c(CN3CCCCC3)c[nH]c2c1 | 10.4 | -1.0 | 2.5 | 1.1 | -0.3 | 2.7 | / | /
Clc1ccccc1Nc1ncnc(-n2cccc2)n1 | -17.3 | 3.4 | 10.7* | 1.7 | 0.7 | 13.0* | 1.1 | 9.2*
CCCCn1c(=O)c(C(=O)Nc2ccccc2)c(O)c2ccccc21 | -18.2 | 1.1 | 7.1* | -0.2 | -0.4 | 2.0 | -0.1 | 7.6*
O=C(Cn1c(=O)n(CC2CS2)c2ccccc21)N1CCCCCC1 (centres undefined) | -5.1 | -0.3 | -1.9 | -0.7 | -1.7 | -4.3 | / | /
